# PubChem BioAssay (NCATS)
# Records with an inconclusive call do not appear. Active and inactive are the calls of the source. Calls come from the whole dose curve; as a rule, active = well fitted activation curve with a large enough effect; inconclusive = small, poorly fitted or top-dose-only effect; inactive = no such curve, though single readings can be large or run the other way.
# Target: Cellular tumor antigen p53 (Homo sapiens) (UniProt P04637)
# Assay: Primary qHTS for small molecule compounds that upregulate eGFP-tagged delta133p53alpha (in N-terminal) cells. (AID 2060322); note: nearly all actives have a fitted effect of over 75% in size;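 for activation: cells pre-induced with doxycycline then dosed without doxycycline; series mostly up to about 56 µM; 0% = DMSO vehicle and 100% = reference activator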
# Conditions: NCI-H358 eGFP-delta133p53alpha fluorescence, 24 h; activation: stronger effect = higher value
# In short: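 NCI-H358 cells pre-induced 24 h with 10 ng/ml doxycycline for eGFP-delta133p53alpha, plated dox-free and exposed 24 h at 37C to titrated compounds. Fixed, Hoechst-stained; gated GFP peak intensity by laser scanning cytometry, normalized to DMSO (0%) and 57.5 uM 5-azacytidine (100%).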
# Potency is the fitted concentration of half-maximal effect.
# Chain of Cellular tumor antigen p53 (Homo sapiens) (P04637 whole entry, looked up): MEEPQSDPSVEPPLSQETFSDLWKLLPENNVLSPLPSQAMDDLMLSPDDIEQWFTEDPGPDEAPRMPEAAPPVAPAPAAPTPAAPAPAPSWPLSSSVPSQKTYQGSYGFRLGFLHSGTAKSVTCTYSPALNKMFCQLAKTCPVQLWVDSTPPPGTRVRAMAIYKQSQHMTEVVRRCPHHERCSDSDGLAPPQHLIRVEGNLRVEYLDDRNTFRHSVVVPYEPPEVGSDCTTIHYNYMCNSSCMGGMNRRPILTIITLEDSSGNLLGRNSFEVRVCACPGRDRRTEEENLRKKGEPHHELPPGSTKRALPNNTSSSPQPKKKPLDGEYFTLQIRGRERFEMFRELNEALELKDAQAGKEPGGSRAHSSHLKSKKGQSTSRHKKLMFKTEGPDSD
SMILES,activation,Potency
NCC(=O)CCC(=O)O,-14.1% (inactive),–
CCc1cc2cc(OC)c(OC)cc2c(Cc2ccccc2)n1,-22.6% (inactive),–
CCN(CC)CCOC(=O)C(c1ccccc1)C1CCCCC1 (configuration not stated),14.2% (inactive),–
FC(F)(F)c1ccc(C=Cc2nc(COc3ccc(CCCCn4ccnn4)cc3)co2)cc1,–,24.3 µM (active)
Nc1nnnn1-c1ccccc1,29.9% (inactive),–
NC(=O)CC[C@@H]1NC(=O)[C@H](Cc2ccccc2)NC(=O)[C@H](Cc2ccc(O)cc2)NC(=O)CCSSC[C@@H](C(=O)N2CCC[C@H]2C(=O)N[C@@H](CCCN=C(N)N)C(=O)NCC(N)=O)NC(=O)[C@H](CC(N)=O)NC1=O,-3.35% (inactive),–
Nc1ccn([C@@H]2O[C@H](CO)[C@H](O)C2(F)F)c(=O)n1,10.5% (inactive),–
C[C@H]1[C@H](O)O[C@@H]2O[C@@]3(C)CC[C@@H]4[C@H](C)CC[C@@H]1[C@@]24OO3,–,21.7 µM (active)
CCN(CC)C(=O)/C(C#N)=C/c1cc(O)c(O)c([N+](=O)[O-])c1,-3.95% (inactive),–
Nc1ccc(S(=O)(=O)Nc2ccc(Cl)nn2)cc1,2.51% (inactive),–
CC(=O)NCCCCCC(=O)O,0.837% (inactive),–
CC(=O)NCC(=O)N1[C@H]2CC[C@H]1c1cc(Nc3ncc(C(F)(F)F)c(NC4CCC4)n3)ccc12,32.7% (inactive),–
CC(=O)OC(C)OC(=O)C(C)c1ccc(-c2ccccc2)c(F)c1 (configuration not stated),-24.3% (inactive),–
CCCOc1ccc2c(c1)CC[C@@H]1[C@@H]2CC[C@]2(C)C(OC)CC[C@@H]12 (some centres not stated),0.565% (inactive),–
COc1cc2c(cc1OC)C(=O)CC2,-2.82% (inactive),–
CCCCCCCC(=O)OCC(COC(=O)CCCCCCC)OC(=O)CCCCCCC,-13.4% (inactive),–
CCCCC(=O)OCC(=O)[C@H]1[C@H](C)C[C@H]2[C@@H]3C[C@H](F)C4=CC(=O)C=C[C@]4(C)[C@@]3(F)[C@@H](O)C[C@@]21C,-6.21% (inactive),–
Cc1c(C)c2c(c(C)c1OC(=O)CCC(=O)OCCO)CC[C@@](C)(CCC[C@H](C)CCC[C@H](C)CCCC(C)C)O2,-20.9% (inactive),–
O=C(CS(=O)Cc1ccco1)NC/C=C\COc1cc(CN2CCCCC2)ccn1 (configuration not stated),-5.08% (inactive),–

SMILES,activation,Potency
Cc1cc(=O)[nH]c(=S)[nH]1,19.2% (inactive),–
C[C@H](NC(=O)C(C#N)=Cc1cccc(Br)n1)c1ccccc1,11.9% (inactive),–
Cc1cc(C)nc(NS(=O)(=O)c2ccc(N)cc2)n1,24.3% (inactive),–
O=C(O)C(S)C(S)C(=O)O (configuration not stated),-37.9% (inactive),–
COc1cc(C=CC(=O)O)ccc1O,-12.5% (inactive),–
Cc1cc(CCCOc2c(C)cc(-c3noc(C(F)(F)F)n3)cc2C)on1,19.8% (inactive),–
O=C(Nc1ccc([N+](=O)[O-])cc1)Nc1ccc([N+](=O)[O-])cc1,-25.9% (inactive),–
Nc1ccc(S(=O)(=O)Nc2ncccn2)cc1,-6.74% (inactive),–
CC[C@H]1OC(=O)[C@H](C)[C@@H](O[C@H]2C[C@@](C)(OC)[C@@H](O)[C@H](C)O2)[C@H](C)[C@@H](O[C@@H]2O[C@H](C)C[C@H](N(C)C)[C@@H]2O)[C@](C)(O)C[C@@H](C)CN(C)[C@H](C)[C@@H](O)[C@]1(C)O,2.23% (inactive),–
CCOC(=O)N1CCN([N+]([O-])=NOc2ccc([N+](=O)[O-])cc2[N+](=O)[O-])CC1,8.17% (inactive),–
CC(=O)OCC(=O)[C@@]1(O)CCC2C3CCC4=CC(=O)CC[C@]4(C)C3[C@@H](O)C[C@@]21C (some centres not stated),25.1% (inactive),–
COC(=O)N/N=C/c1c[n+]([O-])c2ccccc2[n+]1[O-],-30.1% (inactive),–
CS(=O)(=O)c1ccc(-c2cn3ccccc3n2)cc1,-26.8% (inactive),–
CN[C@H]1[C@@H](O)[C@@H]2O[C@@H]3O[C@H](C)CC(=O)[C@]3(O)O[C@@H]2[C@@H](NC)[C@H]1O,-7.34% (inactive),–
CN1CC(=O)NC1=N,-5.08% (inactive),–
CCCCCC(=O)O[C@]1(C(C)=O)CC[C@H]2[C@@H]3CCC4=CC(=O)CC[C@]4(C)[C@H]3CC[C@@]21C,23.2% (inactive),–
NS(=O)(=O)c1cc2c(cc1Cl)NC(CC1CCCC1)NS2(=O)=O (configuration not stated),11.9% (inactive),–
CCCCC(CC)CNC(=O)CC(C)OC(=O)CCC(=O)O (configuration not stated),11.7% (inactive),–
